# Test results: PubChem BioAssay (NCATS)
# Records with an inconclusive call do not appear. Active and inactive are the calls of the source. Calls come from the whole dose curve; as a rule, active = well fitted curve in the direction sought with a large enough effect; inconclusive = small, poorly fitted or top-dose-only effect, or another doubt; inactive = no such curve, though single readings can be large; an effect the other way counts as inactive or inconclusive.
# Key:
# [1] = BET inhibitor-based combinations targeting novel dependencies in MECOM-rearranged (r) AML: SET-2 cell line (AID 2202231); details: SET-2 AML cells viability, CellTiter-Glo luminescence, 48 h; viability: hits give low values, concentration not given here; note: nearly all actives have a fitted effect of over 35% in size;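 for viability: plate controls were DMSO treated cells for no effect and wells without cells for full effect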
# How it was run: (§1)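 Here, 11-point titrations of each agent were applied to 500 seeded cells and incubated 48 hr; CellTiter-Glo signal, scaled against DMSO and empty wells, was integrated as AUC, then Z-scored within the individual line.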
# [2] = BET inhibitor-based combinations targeting novel dependencies in MECOM-rearranged (r) AML: OCI-AML3 cell line (AID 2202232); details: CellTiter-Glo luminescence, 48 h; Potency: OCI-AML3 viability; series mostly up to 46 µM; note: nearly all actives have a fitted effect of over 35% in size
# How it was run: as §1
# [3] = BET inhibitor-based combinations targeting novel dependencies in MECOM-rearranged (r) AML: MV-4-11 cell line (AID 2202233); details: MV-4-11 AML viability, CellTiter-Glo luminescence, 48 h; series mostly up to 46 µM; note: nearly all actives have a fitted effect of over 45% in size
# How it was run: (§2)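 Normalized to DMSO and empty-well controls, the luminescence data from CellTiter-Glo after 48 hr drug exposure were fitted across 11 concentrations. Reported metrics are area under the dose-response curve and its Z-transformed form.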
# [4] = BET inhibitor-based combinations targeting novel dependencies in MECOM-rearranged (r) AML: HNT-34 cell line (AID 2202234); details: HNT-34 AML viability, CellTiter-Glo luminescence, 48 h; series mostly up to 46 µM; note: nearly all actives have a fitted effect of over 35% in size
# How it was run: as §2
# [5] = BET inhibitor-based combinations targeting novel dependencies in MECOM-rearranged (r) AML: UCSD-AML1 cell line (AID 2202235); details: UCSD-AML1 AML cells viability, CellTiter-Glo, 48 h; series mostly up to 46 µM; note: nearly all actives have a fitted effect of over 40% in size
# How it was run: as §2
# [6] = BET inhibitor-based combinations targeting novel dependencies in MECOM-rearranged (r) AML: AML-191 cell line (AID 2202236; note: nearly all actives have a fitted effect of over 35% in size); details: AML-191 viability, CellTiter-Glo luminescence, 48 h; series mostly up to 46 µM
# How it was run: as §1
# [7] = BET inhibitor-based combinations targeting novel dependencies in MECOM-rearranged (r) AML: AML-194 cell line (AID 2202237; note: nearly all actives have a fitted effect of over 40% in size); details: AML-194 (MECOM-r AML) viability, CellTiter-Glo, 48 h; series mostly up to 46 µM
# How it was run: as §1
# Potency is the fitted concentration of half-maximal effect.
Structure (SMILES),Potency [1],Potency [2],Potency [3],Potency [4],Potency [5],Potency [6],Potency [7],viability [1]
Cc1cc(I)ccc1Nc1c(C(=O)NOCC2CC2)cc(F)c(F)c1F,20.9 µM (active),1.66 µM (active),16.6 µM (active),14.8 µM (active),5.9 µM (active),16.6 µM (active),20.9 µM (active),–
COC1=C(OC)C(=O)C(C/C=C(\C)CC/C=C(\C)CC/C=C(\C)CC/C=C(/C)CC/C=C(\C)CC/C=C(\C)CC/C=C(\C)CC/C=C(\C)CC/C=C(\C)CCC=C(C)C)=C(C)C1=O,–,inactive,inactive,inactive,inactive,inactive,inactive,117% (inactive)
C=C1C(=O)O[C@@H]2[C@H]3C(C)=CC[C@@]34O[C@@]4(C)CC[C@@H]12,9.34 µM (active),8.33 µM (active),7.42 µM (active),10.5 µM (active),13.2 µM (active),13.2 µM (active),13.2 µM (active),–
CNCCCOc1cc(F)c(-c2c(Cl)nc3ncnn3c2N[C@@H](C)C(F)(F)F)c(F)c1,0.148 µM (active),0.0833 µM (active),0.0934 µM (active),0.0742 µM (active),0.118 µM (active),0.0934 µM (active),0.105 µM (active),–
CN1CCCN(C(=O)c2cccc(-c3ccc(/C=C4/C(=O)Nc5ccc(Cl)cc54)o3)c2)CC1,20.9 µM (active),6.61 µM (active),0.662 µM (active),2.63 µM (active),1.32 µM (active),2.95 µM (active),1.86 µM (active),–
C=C1CCC2[C@](C)(CO)C(O)CC[C@]2(C)C1C/C=C1/C(=O)OCC1O (some centres not stated),14.8 µM (active),7.42 µM (active),3.32 µM (active),5.9 µM (active),11.8 µM (active),7.42 µM (active),9.34 µM (active),–
